From PubChem BioAssay (NCI) come the findings set out here.

Test systems include DU-145 prostate; K-562 leukemia; MALME-3M melanoma; MDA-MB-231 breast; RXF 393 renal; SF-268 CNS; SF-295 CNS; SF-539 CNS; UACC-257 melanoma; M14 melanoma.
Holding throughout (test): NCI-60 one-dose screen, 48 h (100 = growth as untreated, 0 = no growth, -100 = all killed)
What all share (conditions): 10 µM unless noted

About 83,000 compounds went through this panel and 20% of them were active in at least one assay; those are over-represented in the sample as a whole.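 Method: cells in 96-well plates; compound added at one concentration; 48 h incubation; percent growth measured; values under 10 scored active.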 Activity calls are given as the source filed them.

Consider `CC(C)C[C@H](NC(=O)/C=C/Cn1ccc2ccccc2c1=O)B(O)O`, for which the growth was 40.6% (inactive) with DU-145 prostate; 35.8% (inactive) with K-562 leukemia; -30% (active) with MALME-3M melanoma; 35.1% (inactive) with MDA-MB-231 breast; 8.46% (active) with RXF 393 renal; 24.6% (inactive) in the experiment on SF-268 CNS. Besides, the growth in the experiment with SF-295 CNS is 26.8% (inactive); with SF-539 CNS, 15.1% (inactive); with UACC-257 melanoma, 43.2% (inactive); in the experiment on M14 melanoma, 21.1% (inactive).

Take `O=C1NC(=S)S/C1=C\c1cc(Br)ccc1O`: the growth was 105% (inactive) with DU-145 prostate; 112% (inactive) with K-562 leukemia; 71.8% (inactive) in the experiment with MALME-3M melanoma; 96.7% (inactive) in the experiment with MDA-MB-231 breast; 115% (inactive) in the experiment with RXF 393 renal; 90.1% (inactive) in the experiment on SF-268 CNS. Also, the growth with SF-295 CNS was 111% (inactive); in the experiment with SF-539 CNS, 93.1% (inactive); in the experiment with UACC-257 melanoma it was 105% (inactive); in the experiment on M14 melanoma it was 88.5% (inactive).

Regarding `CCN1CC2=C(Nc3nc(SC)[nH]c(=O)c3C2c2cc(OC)c(OC)c(OC)c2)/C(=C/c2cc(OC)c(OC)c(OC)c2)C1` (stereo not given), the growth with DU-145 prostate is 112% (inactive); in the experiment on K-562 leukemia, 90.9% (inactive); with MALME-3M melanoma it was 112% (inactive); with MDA-MB-231 breast, 104% (inactive); with RXF 393 renal, 106% (inactive); in the experiment on SF-268 CNS, 110% (inactive). The growth in the experiment on SF-295 CNS was 100% (inactive); with SF-539 CNS it was 104% (inactive); in the experiment on UACC-257 melanoma, 97% (inactive); in the experiment on M14 melanoma, 114% (inactive).

With `O=c1[nH]c(N2CCC(Cc3ccccc3)CC2)nc2sc3c(c12)CCCC3`, the growth is 107% (inactive) with DU-145 prostate; 110% (inactive) in the experiment with K-562 leukemia; 102% (inactive) with MALME-3M melanoma; 106% (inactive) in the experiment on MDA-MB-231 breast; 104% (inactive) in the experiment with RXF 393 renal; 95.2% (inactive) in the experiment with SF-268 CNS. Also, the growth is 94.6% (inactive) in the experiment with SF-295 CNS, 105% (inactive) with SF-539 CNS, 85.4% (inactive) with UACC-257 melanoma and 100% (inactive) in the experiment on M14 melanoma.

Consider `OCc1n(Cc2ccc3ccccc3c2)cc[n+]1Cc1ccc2ccccc2c1`, for which the growth with DU-145 prostate is 84.7% (inactive); in the experiment with K-562 leukemia, 22.7% (inactive); with MALME-3M melanoma, 38.1% (inactive); in the experiment with MDA-MB-231 breast, 51.4% (inactive); with RXF 393 renal, 57.3% (inactive); in the experiment with SF-268 CNS it was 60.7% (inactive). In addition, the growth is 79.2% (inactive) in the experiment on SF-295 CNS, 68.3% (inactive) in the experiment on SF-539 CNS, 18.3% (inactive) in the experiment with UACC-257 melanoma and 41.7% (inactive) in the experiment on M14 melanoma.

With `CCN(CC)c1ccc(N=C2C=CC(=O)C=C2NC(C)=O)cc1`, the growth in the experiment with DU-145 prostate was 111% (inactive); in the experiment with K-562 leukemia it was 77.9% (inactive); in the experiment on MALME-3M melanoma, 142% (inactive); with MDA-MB-231 breast it was 81.7% (inactive); in the experiment with RXF 393 renal it was 94.8% (inactive); in the experiment with SF-268 CNS it was 94% (inactive). In addition, the growth is 115% (inactive) in the experiment on SF-295 CNS, 95.3% (inactive) with SF-539 CNS, 90.7% (inactive) in the experiment on UACC-257 melanoma and 109% (inactive) in the experiment with M14 melanoma.

On to `O=C1/C=C/[C@@H](O)[C@@H]2C[C@@H](O)C[C@H]2/C=C/CCC[C@H](CO)O1`, for which the growth in the experiment with DU-145 prostate is 92.9% (inactive); in the experiment on K-562 leukemia, 46.8% (inactive); with MALME-3M melanoma, 7.5% (active); in the experiment with MDA-MB-231 breast, 3.23% (active); in the experiment with RXF 393 renal, -29.9% (active); in the experiment with SF-268 CNS, 20.6% (inactive). The growth with SF-295 CNS was 23.9% (inactive); in the experiment with SF-539 CNS, 34.8% (inactive); with UACC-257 melanoma it was 29.9% (inactive); with M14 melanoma it was 11.6% (inactive).

Take `N#Cc1ccccc1C#Cc1ccccc1C#Cc1ccc(OCCCCCCOc2ccc(C#Cc3ccccc3C#Cc3ccccc3C#N)cc2)cc1`: the growth is 111% (inactive) in the experiment with DU-145 prostate; 96.7% (inactive) in the experiment on K-562 leukemia; 102% (inactive) with MALME-3M melanoma; 88.5% (inactive) in the experiment on MDA-MB-231 breast; 97.7% (inactive) in the experiment with RXF 393 renal; 115% (inactive) with SF-268 CNS. Also, the growth in the experiment with SF-295 CNS was 106% (inactive); with SF-539 CNS, 97.6% (inactive); in the experiment on UACC-257 melanoma it was 103% (inactive); in the experiment with M14 melanoma, 85.8% (inactive).

With `CN(C)c1ccc(-n2nc3ccccc3n2)cc1`, the growth was 101% (inactive) in the experiment with DU-145 prostate; 70.1% (inactive) with K-562 leukemia; 117% (inactive) in the experiment with MALME-3M melanoma; 85.4% (inactive) in the experiment on MDA-MB-231 breast; 98.9% (inactive) in the experiment on RXF 393 renal; 127% (inactive) in the experiment with SF-268 CNS. In addition, the growth in the experiment with SF-295 CNS was 82.7% (inactive); with SF-539 CNS it was 86.1% (inactive); in the experiment with UACC-257 melanoma, 101% (inactive); in the experiment with M14 melanoma it was 92.2% (inactive).

Turning to `COC(=O)Nc1ccc2ccc3c(NC(=O)OC)ccc4ccc1c2c43` (tested in a mixture with another compound), the growth in the experiment with DU-145 prostate was 86.9% (inactive); in the experiment with K-562 leukemia, 25% (inactive); with MALME-3M melanoma, 68.8% (inactive); in the experiment with MDA-MB-231 breast, 54.1% (inactive); with RXF 393 renal, 77.6% (inactive); in the experiment with SF-268 CNS it was 67.7% (inactive). The growth is 48.2% (inactive) in the experiment on SF-295 CNS, 50.7% (inactive) in the experiment with SF-539 CNS, 71.7% (inactive) in the experiment with UACC-257 melanoma and 25.4% (inactive) in the experiment on M14 melanoma.

In the case of `CN1CCN(c2nc3scc(-c4ccccc4)c3c(=O)[nH]2)CC1`, the growth is 103% (inactive) with DU-145 prostate; 95.9% (inactive) in the experiment on K-562 leukemia; 86.4% (inactive) in the experiment with MALME-3M melanoma; 92% (inactive) in the experiment on MDA-MB-231 breast; 96.5% (inactive) in the experiment on RXF 393 renal; 96.7% (inactive) with SF-268 CNS. Moreover, the growth was 96.6% (inactive) in the experiment on SF-295 CNS, 93.7% (inactive) with SF-539 CNS, 108% (inactive) with UACC-257 melanoma and 97.6% (inactive) in the experiment on M14 melanoma.

Consider `Cc1cc(Br)c(C)cc1Br`, for which the growth is 102% (inactive) in the experiment on DU-145 prostate; 89.8% (inactive) with K-562 leukemia; 121% (inactive) with MALME-3M melanoma; 111% (inactive) with MDA-MB-231 breast; 106% (inactive) in the experiment on RXF 393 renal; 100% (inactive) with SF-268 CNS. In addition, the growth in the experiment with SF-295 CNS was 89.2% (inactive); in the experiment with SF-539 CNS, 103% (inactive); in the experiment on UACC-257 melanoma, 94.4% (inactive); with M14 melanoma it was 100% (inactive).

For `O=C(/C=C/c1cccc(Nc2ccnc3cc(Cl)ccc23)c1)c1ccc(Cl)cc1`, the growth with DU-145 prostate was 59.6% (inactive); in the experiment on K-562 leukemia, 14.6% (inactive); in the experiment on MALME-3M melanoma, 62.5% (inactive); in the experiment on MDA-MB-231 breast, 60.4% (inactive); in the experiment on RXF 393 renal, 71.9% (inactive); with SF-268 CNS, 69.2% (inactive). The growth in the experiment on SF-295 CNS is 40.2% (inactive); in the experiment on SF-539 CNS, 62.5% (inactive); in the experiment on UACC-257 melanoma it was 61.3% (inactive); with M14 melanoma it was 54.3% (inactive).

Turning to `COc1ccccc1NC(=O)c1sc2nc3c(cc2c1N)C(=O)CCC3`, the growth is 86.6% (inactive) in the experiment on DU-145 prostate; 41.5% (inactive) in the experiment with K-562 leukemia; 58.2% (inactive) with MALME-3M melanoma; 57.5% (inactive) in the experiment on MDA-MB-231 breast; 77% (inactive) with RXF 393 renal; 102% (inactive) in the experiment on SF-268 CNS. Further, the growth with SF-295 CNS is 25.7% (inactive); in the experiment on SF-539 CNS it was 66.2% (inactive); with UACC-257 melanoma, 58.5% (inactive); in the experiment on M14 melanoma it was 47.1% (inactive).
